{"source": "PubChem BioAssay (Tox21)", "key": {"[1]": {"assay": "Nuclear factor erythroid 2-related factor 2/antioxidant responsive element (Nrf2/ARE) small molecule agonists: qHTS cell viability counter screen in human keratinocytes (AID 1919968; active = well fitted cell-killing curve with a large enough effect in the repeat runs; also: nearly all actives have a fitted effect of over 55% in size)", "summary_of_the_method": "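HaCaT ARE reporter line, 1,500 cells/well; 5 h settle, 37 C/5% CO2; cpd in DMSO pinned; 23 h exposure; CellTiter-Fluor, 1 h; fluorescence.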"}, "[2]": {"assay": "Nuclear factor erythroid 2-related factor 2/antioxidant responsive element (Nrf2/ARE) small molecule agonists: luciferase reporter gene qHTS assay in human keratinocytes (AID 1919969); also: nearly all actives have a fitted effect of over 35% in size; also: potency is read from the fitted curve at half-maximal effect"}, "[3]": {"assay": "G protein-coupled receptor (GPCR) small molecule agonists, calcium flux assay: HEK293 wild type cell line counter screen (AID 1920065)", "summary_of_the_method": "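Kinetic fluorescence at Ex/Em 480/540, recorded every second over 3 min, served as the read-out after compound addition. Each compound was tested at 15 concentrations in triplicate on cells pre-loaded with calcium dye for 1 h.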"}, "[4]": {"assay": "p53 small molecule agonists, cell-based qHTS assay with human liver microsomes (AID 1963577)", "summary_of_the_method": "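p53RE-bla cells; 5 h settle, 37 C/5% CO2; cpd + HLM 0.5 mg/mL + NADPH 0.5 mg/mL (final); 16 h 37 C; LiveBLAzer 2 h RT dark; fluorescence readout.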"}, "[5]": {"assay": "p53 small molecule agonists, cell-based qHTS assay with rat liver microsomes (AID 1963578)", "summary_of_the_method": "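Rat liver microsome activation: microsomes 0.5 mg/mL, NADPH 0.5 mg/mL final; p53RE-bla cells, 16 h 37 C; LiveBLAzer readout, 2 h RT dark.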"}, "[6]": {"assay": "p53 small molecule agonists, cell-based qHTS assay with human liver microsomes: qHTS cell viability counter screen (AID 1963579); also: nearly all actives have a fitted effect of over 45% in size", "summary_of_the_method": "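Luminescent CellTiter-Glo read-out, 30 min at room temperature, gauged cytotoxicity in p53RE-bla cells exposed 16 h at 37 C to DMSO-dissolved compounds with metabolic activation by human liver microsomes and NADPH, each 0.5 mg/mL final.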"}, "[7]": {"assay": "p53 small molecule agonists, cell-based qHTS assay with rat liver microsomes: qHTS cell viability counter screen (AID 1963580); also: nearly all actives have a fitted effect of over 45% in size", "summary_of_the_method": "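HCT-116 p53RE-bla, 4,000 cells/well, 5 h pre-incubation; cpd + rat liver microsomes 0.5 mg/mL + NADPH 0.5 mg/mL (final); 16 h, 37 C; CellTiter-Glo, 30 min RT; luminescence.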"}, "[8]": {"assay": "p53 small molecule agonists, cell-based qHTS assay: qHTS cell viability counter screen (AID 1963581); also: nearly all actives have a fitted effect of over 45% in size", "summary_of_the_method": "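HCT-116 p53RE-bla cells, 4,000/well, plated 5 h before compound pin transfer; 16 h at 37 C; bla substrate 2 h RT; then CellTiter-Glo, 30 min RT, luminescence.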"}, "[9]": {"assay": "p53 small molecule agonists, cell-based qHTS assay (AID 1963582; active = well fitted activation curve with a large enough effect in the signal ratio in the repeat runs, not every such curve was filed as active; the % refers to the signal ratio; also: potency is read from the fitted curve at half-maximal effect)", "summary_of_the_method": "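Reporter line: p53RE-bla. Pre-incubation 5 h, 37 C, 5% CO2; compound (DMSO, pin tool) 16 h, 37 C; B/G FRET substrate 2 h RT; fluorescence intensity read.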"}, "[10]": {"target": "5-hydroxytryptamine receptor 2A (Homo sapiens) (UniProt P28223)", "sequence (P28223 whole entry, looked up)": "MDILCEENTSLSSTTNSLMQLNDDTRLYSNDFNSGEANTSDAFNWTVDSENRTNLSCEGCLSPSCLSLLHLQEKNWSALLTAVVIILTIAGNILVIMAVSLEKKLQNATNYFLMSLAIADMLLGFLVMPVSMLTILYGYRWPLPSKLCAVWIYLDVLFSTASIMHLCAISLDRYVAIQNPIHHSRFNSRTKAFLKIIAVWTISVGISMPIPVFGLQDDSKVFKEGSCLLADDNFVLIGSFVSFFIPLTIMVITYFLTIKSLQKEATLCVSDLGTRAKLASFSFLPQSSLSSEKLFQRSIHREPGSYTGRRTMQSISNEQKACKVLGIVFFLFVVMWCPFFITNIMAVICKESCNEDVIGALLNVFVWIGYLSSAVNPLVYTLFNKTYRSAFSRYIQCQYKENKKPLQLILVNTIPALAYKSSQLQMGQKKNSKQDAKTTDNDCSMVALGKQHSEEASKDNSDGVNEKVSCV", "assay": "5-hydroxytryptamine receptor 2A (HTR2A) small molecule antagonists, cell-based qHTS assay (AID 1963586); also: nearly all actives have a fitted effect of over 45% in size; also: potency is read from the fitted curve at half-maximal effect", "summary_of_the_method": "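Antagonist-mode intracellular calcium assay: DOI (4 nM) added after 5 min compound pre-incubation at room temperature to dye-loaded HTR2A-CHO cells. Fluorescence followed for 3 min, sampled every second.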"}, "[11]": {"target": "5-hydroxytryptamine receptor 2A (Homo sapiens) (UniProt P28223)", "assay": "5-hydroxytryptamine receptor 2A (HTR2A) small molecule agonists, cell-based qHTS assay (AID 1963587); also: nearly all actives have a fitted effect of over 30% in size", "summary_of_the_method": "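Kinetic calcium-flux fluorescence (2 min, 1 sec intervals) after compound addition in agonist mode. HTR2A-CHO cells were cultured 18 h, then dye-loaded 1 h at 37 C.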"}, "[12]": {"target": "Muscarinic acetylcholine receptor M1 (Homo sapiens) (UniProt P11229)", "sequence (P11229 whole entry, looked up)": "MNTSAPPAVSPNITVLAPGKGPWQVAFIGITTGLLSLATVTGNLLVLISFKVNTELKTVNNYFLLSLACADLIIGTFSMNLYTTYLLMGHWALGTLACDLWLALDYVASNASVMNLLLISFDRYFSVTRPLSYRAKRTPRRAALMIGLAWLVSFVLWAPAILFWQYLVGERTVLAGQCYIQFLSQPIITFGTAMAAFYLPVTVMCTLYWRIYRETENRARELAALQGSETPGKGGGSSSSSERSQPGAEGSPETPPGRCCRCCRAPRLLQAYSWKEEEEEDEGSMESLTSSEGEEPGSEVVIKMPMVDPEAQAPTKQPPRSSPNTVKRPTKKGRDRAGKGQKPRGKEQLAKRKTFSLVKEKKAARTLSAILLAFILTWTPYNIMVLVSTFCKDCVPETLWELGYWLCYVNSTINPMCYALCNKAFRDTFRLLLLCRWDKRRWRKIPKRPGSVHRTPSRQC", "assay": "Cholinergic receptor muscarinic 1 (CHRM1) small molecule antagonists, cell-based qHTS assay (AID 1963588); also: nearly all actives have a fitted effect of over 40% in size", "summary_of_the_method": "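CHRM1-CHO calcium-flux assay, antagonist mode. Cells were seeded 18 h, dye-loaded 1 h at 37 C and given compound for 5 min at RT, then acetylcholine was added at 50nM. FDSS fluorescence was read 3 min; 15 concentrations, three runs.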"}, "[13]": {"assay": "cAMP Responsive Elements (CRE) small molecule agonists, cell-based qHTS assay (AID 1963590)", "summary_of_the_method": "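HEK 293T CRE-bla, 2,000 cells/well, 18 h preincubation 37 C/5% CO2; cpds (DMSO) pinned, 3 h; LiveBLAzer B/G FRET substrate, 2 h RT.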"}, "[14]": {"assay": "cAMP Responsive Elements (CRE) small molecule antagonists, cell-based qHTS assay (AID 1963591; active = well fitted inhibition curve with a large enough effect in the signal ratio in the repeat runs, not every such curve was filed as active; the % refers to the signal ratio)", "summary_of_the_method": "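Beta-lactamase reporter read by FRET substrate (LiveBLAzer B/G) after 2 h at room temperature. CRE-bla HEK293T cells had received compound plus 0.25 uM (final) NKH477 for 3 h at 37 °C.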"}, "[15]": {"target": "Beta-2 adrenergic receptor (Homo sapiens) (UniProt P07550)", "sequence (P07550 whole entry, looked up)": "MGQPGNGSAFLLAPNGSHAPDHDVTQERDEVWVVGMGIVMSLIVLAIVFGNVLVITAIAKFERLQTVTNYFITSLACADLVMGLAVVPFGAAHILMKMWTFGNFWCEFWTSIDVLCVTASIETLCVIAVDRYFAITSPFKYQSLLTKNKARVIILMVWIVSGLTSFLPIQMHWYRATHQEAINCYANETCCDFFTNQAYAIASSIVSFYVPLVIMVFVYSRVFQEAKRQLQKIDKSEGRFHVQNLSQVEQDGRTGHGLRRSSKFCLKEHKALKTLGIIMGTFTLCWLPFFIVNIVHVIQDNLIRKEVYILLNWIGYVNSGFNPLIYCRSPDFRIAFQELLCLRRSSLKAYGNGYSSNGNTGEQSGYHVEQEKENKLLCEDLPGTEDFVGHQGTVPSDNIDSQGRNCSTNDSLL", "assay": "Adrenergic beta2 receptor (ADRB2) small molecule antagonists, cell-based qHTS assay (AID 1963592); also: series mostly up to about 92 µM; nearly all actives have a fitted effect of over 50% in size", "summary_of_the_method": "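Cells (CHO, stable ADRB2 overexpression) incubated 18-20hr at 37C; compounds added from DMSO; agonist mix (1nM isoproterenol, 100uM IBMX, 25uM Ro-20-1724) added; 0.5hr RT; d2-cAMP and anti-cAMP-cryptate added; 1hr RT; 665/615 nm read.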"}, "[16]": {"target": "D(2) dopamine receptor (Homo sapiens) (UniProt P14416)", "sequence (P14416 whole entry, looked up)": "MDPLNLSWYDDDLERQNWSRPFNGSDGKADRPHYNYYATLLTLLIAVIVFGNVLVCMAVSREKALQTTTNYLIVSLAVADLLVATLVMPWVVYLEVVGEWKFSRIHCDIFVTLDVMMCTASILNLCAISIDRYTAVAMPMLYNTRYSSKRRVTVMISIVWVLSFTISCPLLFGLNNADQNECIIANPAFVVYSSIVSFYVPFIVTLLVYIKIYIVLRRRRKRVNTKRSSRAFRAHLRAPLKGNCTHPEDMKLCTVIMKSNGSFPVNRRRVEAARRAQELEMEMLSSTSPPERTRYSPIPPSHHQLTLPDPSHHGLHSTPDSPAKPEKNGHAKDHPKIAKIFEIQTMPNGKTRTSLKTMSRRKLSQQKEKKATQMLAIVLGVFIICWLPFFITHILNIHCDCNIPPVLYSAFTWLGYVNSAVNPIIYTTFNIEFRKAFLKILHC", "assay": "Dopamine D2 receptor (DRD2) small molecule agonists, cell-based qHTS assay (AID 1963594); also: nearly all actives have a fitted effect of over 35% in size", "summary_of_the_method": "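cAMP accumulation in DRD2-HEK293 cells measured by HTRF after 1 h detection; compounds added 10 min before NKH477 (200nM […]) forskolin-analogue stimulation, 30 min at room temperature, with Ro20-1724 present at 0.1 mM final.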"}, "[17]": {"target": "D(2) dopamine receptor (Homo sapiens) (UniProt P14416)", "assay": "Dopamine D2 receptor (DRD2) small molecule antagonists, cell-based qHTS assay (AID 1963595; active = well fitted inhibition curve with a large enough effect in the signal ratio in the repeat runs, with a control signal flat; the % refers to the signal ratio)", "summary_of_the_method": "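Antagonist mode in DRD2-HEK293 cells: after compound addition with 0.1 mM Ro20-1724, cells received quinpirole (12 nM) and NKH477 (200 nM) for 30 min at room temperature; HTRF cAMP read after 1 h detection.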"}, "[18]": {"target": "Muscarinic acetylcholine receptor M1 (Homo sapiens) (UniProt P11229)", "assay": "Cholinergic receptor muscarinic 1 (CHRM1) small molecule agonists, cell-based qHTS assay (AID 1963589); also: nearly all actives have a fitted effect of over 35% in size", "summary_of_the_method": "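Human M1 in stable CHO line; 18 h plating, 1 h dye load 37 C; cpd added (agonist mode); Ca2+ fluorescence kinetic read, 1 s intervals; 15 conc, 3 runs.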"}, "[19]": {"target": "Beta-2 adrenergic receptor (Homo sapiens) (UniProt P07550)", "assay": "Adrenergic beta2 receptor (ADRB2) small molecule agonists, cell-based qHTS assay (AID 1963593)", "summary_of_the_method": "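CHO cells stably over-expressing ADRB2 were plated overnight at 37C, then dosed with compounds plus a stimulation mix containing 100uM IBMX and 25uM Ro-20-1724 for 0.5hr at room temperature. cAMP was measured by HTRF competition, 1hr.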"}}, "note": "Several values for one entry are separate records, joined by “and”; a condition that tells them apart may be missing. Identical values can stand only once. Results filed as inconclusive are left out. Where a call stands in place of a potency, no number is given. Activity calls are given as the source filed them. Unless noted, calls follow the shape of the full dose curve."}
{"smiles": "CCCCOC(=O)c1ccccc1C(=O)O", "values": [{"measurement": "Potency", "setting": "[1]", "value": "inactive"}, {"measurement": "Potency", "setting": "[2]", "value": "inactive"}, {"measurement": "Potency", "setting": "[3]", "value": "inactive"}, {"measurement": "Potency", "setting": "[4]", "value": "inactive"}, {"measurement": "Potency", "setting": "[5]", "value": "inactive"}, {"measurement": "Potency", "setting": "[6]", "value": "inactive"}, {"measurement": "Potency", "setting": "[7]", "value": "inactive"}, {"measurement": "Potency", "setting": "[8]", "value": "inactive"}, {"measurement": "Potency", "setting": "[9]", "value": "inactive"}, {"measurement": "Potency", "setting": "[10]", "value": "inactive"}, {"measurement": "Potency", "setting": "[11]", "value": "inactive"}, {"measurement": "Potency", "setting": "[12]", "value": "inactive"}, {"measurement": "Potency", "setting": "[13]", "value": "inactive"}, {"measurement": "Potency", "setting": "[14]", "value": "inactive"}, {"measurement": "Potency", "setting": "[15]", "value": "inactive"}, {"measurement": "Potency", "setting": "[16]", "value": "inactive"}, {"measurement": "Potency", "setting": "[17]", "value": "inactive"}]}
{"smiles": "CCCCCCCCCCCCCCCl", "values": [{"measurement": "Potency", "setting": "[1]", "value": "inactive"}, {"measurement": "Potency", "setting": "[2]", "value": "inactive"}, {"measurement": "Potency", "setting": "[3]", "value": "inactive"}, {"measurement": "Potency", "setting": "[4]", "value": "inactive"}, {"measurement": "Potency", "setting": "[5]", "value": "inactive"}, {"measurement": "Potency", "setting": "[7]", "value": "inactive"}, {"measurement": "Potency", "setting": "[8]", "value": "inactive"}, {"measurement": "Potency", "setting": "[9]", "value": "inactive"}, {"measurement": "Potency", "setting": "[10]", "value": "inactive"}, {"measurement": "Potency", "setting": "[11]", "value": "inactive"}, {"measurement": "Potency", "setting": "[12]", "value": "inactive"}, {"measurement": "Potency", "setting": "[18]", "value": "inactive"}, {"measurement": "Potency", "setting": "[13]", "value": "inactive"}, {"measurement": "Potency", "setting": "[14]", "value": "inactive"}, {"measurement": "Potency", "setting": "[15]", "value": "inactive"}, {"measurement": "Potency", "setting": "[16]", "value": "inactive"}, {"measurement": "Potency", "setting": "[17]", "value": "inactive"}]}
{"smiles": "CN(C)c1ccc(C(=O)c2ccc(N(C)C)cc2)cc1", "values": [{"measurement": "Potency", "setting": "[1]", "value": "inactive"}, {"measurement": "Potency", "setting": "[2]", "value": "67.9 µM (active) and 54.5 µM (active)"}, {"measurement": "Potency", "setting": "[3]", "value": "inactive"}, {"measurement": "Potency", "setting": "[4]", "value": "inactive"}, {"measurement": "Potency", "setting": "[5]", "value": "inactive"}, {"measurement": "Potency", "setting": "[6]", "value": "inactive"}, {"measurement": "Potency", "setting": "[7]", "value": "inactive"}, {"measurement": "Potency", "setting": "[9]", "value": "11.4 µM (active)"}, {"measurement": "Potency", "setting": "[10]", "value": "inactive"}, {"measurement": "Potency", "setting": "[11]", "value": "inactive"}, {"measurement": "Potency", "setting": "[12]", "value": "inactive"}, {"measurement": "Potency", "setting": "[18]", "value": "inactive"}, {"measurement": "Potency", "setting": "[14]", "value": "inactive"}, {"measurement": "Potency", "setting": "[15]", "value": "inactive"}, {"measurement": "Potency", "setting": "[19]", "value": "inactive"}, {"measurement": "Potency", "setting": "[16]", "value": "inactive"}, {"measurement": "Potency", "setting": "[17]", "value": "inactive"}]}
{"smiles": "Nc1ccc(-c2ccc(N)c(Cl)c2)cc1Cl", "values": [{"measurement": "Potency", "setting": "[1]", "value": "inactive"}, {"measurement": "Potency", "setting": "[2]", "value": "inactive"}, {"measurement": "Potency", "setting": "[3]", "value": "inactive"}, {"measurement": "Potency", "setting": "[4]", "value": "inactive"}, {"measurement": "Potency", "setting": "[5]", "value": "inactive"}, {"measurement": "Potency", "setting": "[6]", "value": "inactive"}, {"measurement": "Potency", "setting": "[7]", "value": "inactive"}, {"measurement": "Potency", "setting": "[8]", "value": "inactive"}, {"measurement": "Potency", "setting": "[10]", "value": "21.2 µM (active) and 17.5 µM (active) and 29.8 µM (active)"}, {"measurement": "Potency", "setting": "[11]", "value": "inactive"}, {"measurement": "Potency", "setting": "[12]", "value": "inactive"}, {"measurement": "Potency", "setting": "[13]", "value": "inactive"}, {"measurement": "Potency", "setting": "[14]", "value": "inactive"}, {"measurement": "Potency", "setting": "[19]", "value": "inactive"}, {"measurement": "Potency", "setting": "[16]", "value": "inactive"}, {"measurement": "Potency", "setting": "[17]", "value": "inactive"}]}
